We go through twelve compounds from PubChem BioAssay (NCI).

Several values for one entry are separate records, joined by “and”; a condition that tells them apart may be missing. Equal entries are not always repeated. The panel holds about 83,000 compounds, 20% with a hit somewhere; the sample as a whole holds those more often.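 Single-concentration screen, 48 h exposure, 96-well plates. Endpoint: percent growth. Below 10 = active.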 Unmarked numbers belong to inactive results. Activity calls are given as the source filed them.

Holding throughout (test): NCI-60 one-dose screen, 48 h (100 = growth as untreated, 0 = no growth, -100 = all killed)
Holding throughout (settings): 10 µM unless noted

The test system of assay [1] is SR leukemia.
For assay [2], the system named is RPMI-8226 leukemia.
The subject of assay [3] is OVCAR-8 ovarian.
Assay [4] relates to OVCAR-5 ovarian.
Assay [5] deals with OVCAR-4 ovarian.
Assay [6] concerns SK-OV-3 ovarian.
Assay [7] has as its system IGROV1 ovarian.
Assay [8] relates to OVCAR-3 ovarian.
Assay [9] has as its system HS 578T breast.
Assay [10] concerns NCI/ADR-RES ovarian.

With `O=C(NCc1cccnc1)/C(=C\c1ccc(Br)cc1)S(=O)(=O)c1ccccc1`, the growth in assay [1] is 55.9%; in [2] it was 26.7%; in [3], 3.01% (active); in assay [4], -41.3% (active); in assay [5], 0.235% (active); in [6], 10.2%. Further, the growth in [7] is -11.3% (active); in [8], -96.7% (active); in [9] it was 14.9%; in assay [10] it was 2.59% (active).
Consider `COC(=O)c1nc(-c2ccc(C)cc2)oc1Sc1ccc(C)cc1`, for which the growth in [1] was 76.1%; in assay [2], 81.4%; in assay [3], 98.5%; in assay [4] it was 97.8%; in assay [5], 101%; in [6] it was 92.1%. Besides, the growth is 110% in assay [7], 108% in [8], 108% in [9] and 108% in [10].
For the compound `O=C(CCCOc1ccc(Br)cc1)Nc1ncc(Cc2ccc(F)cc2)s1`, the growth is 22.6% in assay [1]; 77.6% in assay [2]; 91.5% in assay [3]; 79.4% in assay [4]; 68.7% in assay [5]; 81.7% in assay [6]. For the same compound, the growth is 78.5% in [7], 81% in assay [8], 74.3% in assay [9] and 73.6% in [10].
For the compound `Nc1nc(Nc2cccnc2)sc1C(=O)c1ccccc1F`, the growth in assay [1] was 19.1%; in [2], 17.7%; in assay [3], 31.8%; in [4] it was 26.2%; in [5] it was 80.7%; in [6], 85.9%. For the same compound, the growth was 21.3% in assay [7], 9.96% (active) in assay [8], 58.1% in assay [9] and 48.3% in assay [10].
As for `COc1ccc(/C=N/NC(=O)CN2CCN(c3cc4c(cc3F)c(=O)c(C(=O)O)cn4C3CC3)CC2)cc1O`, the growth in assay [1] was 80.2%; in [2], 92.3%; in assay [3], 95.1%; in assay [4], 108%; in assay [5] it was 108%; in assay [6], 108%. Moreover, the growth was 95.5% in assay [7], 103% in assay [8], 96.8% in assay [9] and 106% in [10].
With `N#CSc1c[nH]c2ccc(/C=C/C(=O)/C=C(/C=C/c3ccc4[nH]cc(SC#N)c4c3)OB(F)F)cc12`, the growth in assay [1] is -25.1% (active); in [2] it was -12.2% (active); in assay [3], -21.6% (active); in [4] it was 17%; in assay [5], 1% (active); in [6], 98.4%. In addition, the growth in assay [7] is -55.5% (active); in assay [8], -52.8% (active); in assay [9] it was 26.8%; in assay [10], 10.9%.
Turning to `Cc1ccc(C(=O)Nc2ccc(CN3CCN(C)CC3)c(C(F)(F)F)c2)cc1C#Cc1cnc(N)cc1C#N`, the growth was -29.8% (active) in assay [1]; -24.4% (active) in assay [2]; -32.9% (active) in assay [3]; 12.8% in assay [4]; 5.13% (active) in assay [5]; -7.98% (active) in assay [6]. Moreover, the growth in assay [7] is -47.7% (active); in assay [8], -40.1% (active); in [9], -23.5% (active); in assay [10], -27.3% (active).
In the case of `COc1cc(/C=C/C(=O)c2ccc(NC(=O)CSc3nnc(-c4cc(-c5ccccc5)nc5ccccc45)n3-c3ccccc3)cc2)cc(OC)c1OC`, the growth was 58% in assay [1]; 72.3% in assay [2]; 86.9% in assay [3]; 93.6% in [4]; 103% in [5]; 101% in [6]. The growth in assay [7] was 110%; in assay [8], 98.5%; in assay [9], 90.4%; in [10] it was 86.7%.
Regarding `COc1cc(CNC(=O)CCCC/C=C/C(C)C)ccc1OCc1cn(-c2ccc([N+](=O)[O-])cc2)nn1`, the growth is 62.2% in assay [1]; 61.8% in assay [2]; 82.9% in [3]; 99.1% in assay [4]; 87.2% in [5]; 76.7% in assay [6]. The growth in [7] is 90.4%; in assay [8] it was 92.7%; in assay [9] it was 95.8%; in assay [10], 29%.
Take `CCc1c2c(nc3ccc(OCc4ccc(B5OC(C)(C)C(C)(C)O5)cc4)cc13)-c1cc3c(c(=O)n1C2)COC(=O)[C@]3(O)CC`: the growth in [1] is 11.8%; in [2] it was 10.4%; in [3], 10.6%; in assay [4], 10%; in [5], 23.7%; in assay [6], -1.58% (active). The growth in assay [7] was 12.8%; in [8] it was 0.732% (active); in [9] it was 38.4%; in [10], 0.929% (active).
Take `COc1ccc(C(c2cc(OC)c(OC)c(OC)c2)n2ccnc2)cc1O` (stereo not given): the growth in [1] was 8.48% (active); in assay [2], 18.9%; in assay [3], 10.3%; in assay [4], 71.1%; in assay [5], 73.6%; in assay [6], 21.8%. For the same compound, the growth in assay [7] is 36.4%; in assay [8], -9.52% (active); in assay [9] it was 29.1%; in assay [10], 12.1%.
On to `CCOc1ccc(C(=O)Cc2ccccc2)cc1`, for which the growth in assay [1] was 93.4% and 92.3%; in [2] it was 106% and 95%; in [3], 109% and 106%; in assay [4] it was 103% and 109%; in assay [5], 105% and 106%; in assay [6], 121% and 117%. The growth was 116% and 110% in assay [7]; 120% and 125% in assay [8]; 107% in [9]; 107% and 104% in assay [10].
